# Measured values: the supplement of paper PMC4840960
# ± gives the standard deviation of the averaged measurements.
# Test system: E18 rat cortical neuron-glia co-culture
# Experiment: fiber score / MBP score (myelination specific beyond OL differentiation) (ratio); higher = more myelination-specific MBP alignment
# Conditions: 1 µM; treatment time: 8 days (DIV5-DIV13)
# Summary of the method: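 Library compounds were applied at 1 or 5 µM in myelination medium, DIV5 to DIV13, to primary E18 rat cortical co-cultures grown at 20,000 cells/well in 96-well plates. After 4 % paraformaldehyde fixation and MBP/Olig2/DAPI immunostaining, four 10X fields per well in duplicate wells were scored. Each value is continuous MBP fiber length per Olig2+ nucleus divided by thresholded MBP area × intensity per Olig2+ nucleus.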
row,SMILES,fiber score / MBP score
1,Cc1nccn1CC1CCc2c(c3ccccc3n2C)C1=O (centres undefined) [Ondansetron],0.73 ± 0.022
2,Cc1ncc([N+](=O)[O-])n1CC(C)O (centres undefined) [Secnidazole],0.462
3,O=C(c1ccc(F)cc1)C1CCN(CCn2c(=S)[nH]c3ccccc3c2=O)CC1 [Altanserin],0.994
4,Cc1onc(-c2ccccc2)c1-c1ccc(S(N)(=O)=O)cc1 [Valdecoxib],0.873
5,NC(=O)OCC(COC(N)=O)c1ccccc1 [Felbamate],0.591
6,Brc1c(NC2=NCCN2)ccc2nccnc12 [Brimonidine],0.915
7,Cc1ncc([N+](=O)[O-])n1CCO [Metronidazole],0.862
8,CN1CCN(C2=Nc3ccccc3Oc3ccc(Cl)cc32)CC1 [Loxapine],0.561
9,CC(C)(C#N)c1cc(Cn2cncn2)cc(C(C)(C)C#N)c1 [Anastrozole],0.803
10,CN(C)C(=O)C(CCN1CCC(O)(c2ccc(Cl)cc2)CC1)(c1ccccc1)c1ccccc1 [Loperamide],0.58
11,CC1(C)O[C@@H]2C[C@H]3[C@@H]4C[C@H](F)C5=CC(=O)C=C[C@]5(C)[C@@]4(F)[C@@H](O)C[C@]3(C)[C@]2(C(=O)CO)O1 [Fluocinolone Acetonide],1.4
12,COc1cc(C(=O)NS(=O)(=O)c2ccccc2C)ccc1Cc1cn(C)c2ccc(NC(=O)OC3CCCC3)cc12 [Zafirlukast],0.627
13,CNC[C@H](O)c1ccc(O)c(O)c1 [Epinephrine],0.884
14,NS(=O)(=O)c1cc2c(cc1Cl)NCNS2(=O)=O [Hydrochlorothiazide],0.749
